Several values for one entry are separate records, joined by “and”; a condition that tells them apart may be missing. Identical values can stand only once. Hit rate of the full screen: of about 360,000 compounds, about 2,400 (0.67%) were called active. No stated cut-off is given here; in the data, active means enhancement above about 30%; inactive means the rest. Shown is part of a subset that was picked to be rich in actives. The source holds several records for some structures; these can differ, active in one and inactive in another.
These compounds were tested against Thyrotropin-releasing hormone receptor (Homo sapiens) (UniProt P34981) (assay: qHTS for Small Molecule Agonists and Allosteric Enhancers of Human TRH Receptor: Primary Screen for Enhancers). Details: TRHR cells, fluo-8 calcium fluorescence, EC20 TRH enhancement; at 2 µM; stronger effect = higher value.
Thyrotropin-releasing hormone receptor (Homo sapiens), sequence (P34981 whole entry, looked up): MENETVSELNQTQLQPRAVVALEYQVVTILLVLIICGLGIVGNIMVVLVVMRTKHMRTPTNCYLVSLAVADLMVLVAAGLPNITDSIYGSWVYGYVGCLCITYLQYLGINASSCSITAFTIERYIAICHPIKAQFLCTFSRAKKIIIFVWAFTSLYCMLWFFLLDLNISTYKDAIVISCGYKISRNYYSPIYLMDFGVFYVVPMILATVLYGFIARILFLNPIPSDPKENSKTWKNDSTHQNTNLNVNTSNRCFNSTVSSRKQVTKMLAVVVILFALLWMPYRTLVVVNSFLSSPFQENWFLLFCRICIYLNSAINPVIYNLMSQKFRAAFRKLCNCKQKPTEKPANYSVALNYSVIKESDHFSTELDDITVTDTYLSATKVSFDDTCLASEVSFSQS
Summary of the method: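 Enhancer read-out: after compound pinning and an initial kinetic agonist-mode read, an EC20 of TRH (10 nM final) was injected and fluo-8 calcium signal (Ex 480/Em 530) followed at 1 s/cycle for 100 cycles in TRHR-expressing cells.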
With `COc1cc(CNCCSc2nnnn2C)ccc1OCc1ccc(Cl)cc1Cl` the enhancement was 1.67% (inactive).
For `Cc1cccnc1CCNC(=O)C1CCC(=O)N(Cc2cccc(F)c2)C1` (centres undefined), the enhancement was -0.481% (inactive).
With `Cc1nn(Cc2ccc(F)cc2)c(C)c1NC(=O)c1cc(CC(C)C)on1` the enhancement was -1.79% (inactive).
`C1=C(N2CCOCC2)/C(=C/c2nc3ccccc3[nH]2)CC1` was tested, and the enhancement was 3.98% (inactive).
In the case of `Cc1ccc2nc(CN3CCN(S(=O)(=O)c4ccc(C)c(C)c4)CC3)oc2c1`, the enhancement is reported as 0.582% (inactive).
`CN1C(=O)c2cccc3c(N)ccc(c23)C1=O` was tested, and the enhancement was 50.3% (active).
In the case of `O=C(c1ccc2ccccc2n1)N1CCN(c2ccccc2Cl)CC1`, the enhancement is reported as 2.59% (inactive).
`CCN(CC)S(=O)(=O)N1CCC(C(=O)NC(C)CCc2ccccc2)CC1` (centres undefined) was tested, and the enhancement was 5.01% (inactive).
With `Cc1c(CNC2CCCCC2)c(C(=O)O)c(C)n1Cc1cccc(Cl)c1` the enhancement was -4.62% (inactive).
With `COc1cccc(C(=O)NCCSc2ccc(Br)cc2)c1` the enhancement was 31.9% (active).
With `C=CCOc1cccc(C2NC(=O)c3ccccc3O2)c1` (centres undefined) the enhancement was -1.8% (inactive).
In the case of `CC(=O)c1cccc(NC(=O)CSc2nc3c(c(=O)[nH]2)CCC3)c1`, the enhancement is reported as -3.58% (inactive).
For `COc1cc2nc(NCC(C)c3ccccc3)n3nc(-c4ccccc4)nc3c2cc1OC` (centres undefined), the enhancement was 15.5% (inactive).
In the case of `Oc1ccc(Cl)cc1C1C=C(c2ccc3c(c2)OCO3)NC(c2c(F)cccc2Cl)N1` (centres undefined), the enhancement is reported as -2.95% (inactive).
In the case of `CCC[C@@H]1C[C@@]1(CCC)[C@@H](NC(=O)c1ccccc1)c1ccc(C(=O)OC)cc1`, the enhancement is reported as -1.9% (inactive).
In the case of `O=C(COC(=O)c1ccccc1Br)Nc1nnc(-c2ccccc2)o1`, the enhancement is reported as 32.2% (active).
In the case of `O=C(Cc1ccccc1)Nc1sc2c(c1C(=O)Nc1ccc(Br)cc1)CCC2`, the enhancement is reported as 1% (inactive).
For `CC1COc2ccccc2N1C(=O)c1cccnc1Cl` (centres undefined), the enhancement was 30.7% (active).
For `Cc1cccn2c(=O)c3cc(C(=O)NC4CCCCC4)sc3nc12`, the enhancement was 44.3% (active).
For `O=C(Cn1c[n+](CC(=O)c2ccc([N+](=O)[O-])cc2)cn1)c1ccc([N+](=O)[O-])cc1`, the enhancement was -6.86% (inactive) and 34.2% (active).
For `Cn1cccc1C1(C(F)(F)F)NCCNC1=O` (centres undefined), the enhancement was 50.7% (active).
With `O=C(CN1CCN(c2ccccn2)CC1)NCc1cccs1` the enhancement was 17.1% (inactive).
`C[n+]1ccc(C(=O)NCc2ccccc2)cc1` was tested, and the enhancement was -9.31% (inactive).
`COc1ccc(-c2ccc(=O)n(CC(=O)Nc3ccc(Br)cc3F)n2)cc1` was tested, and the enhancement was 5.81% (inactive).
For `COc1cc(C2C3=C(CCCC3=O)OC3=C2C(=O)CCC3)ccc1OCC(=O)Nc1ccccc1`, the enhancement was 78.2% (active).
`Cc1ccc(C(=O)Cn2cccn2)cc1` was tested, and the enhancement was -2.28% (inactive).
`O=c1cc(CSc2ncn[nH]2)[nH]c2ccc(F)cc12` was tested, and the enhancement was 0.991% (inactive).
With `COc1cccc(NC(=O)c2csnn2)c1` the enhancement was 1.76% (inactive).
With `COc1c(Cl)cc(C(=O)N(Cc2ccccc2F)C2CCS(=O)(=O)C2)cc1Cl` (centres undefined) the enhancement was 34% (active).
With `Cc1ccc(CN2CCc3nc(N4CCN(C)CC4)ncc3C2)cc1` the enhancement was -1.43% (inactive).
With `Cc1c(Cl)cccc1NC(=O)c1noc2c1CCCC2` the enhancement was 7.16% (inactive).
`COc1ccc(C2(C)NC(=O)N(CC(=O)c3ccc4c(c3)OCO4)C2=O)cc1` (centres undefined) was tested, and the enhancement was 2.8% (inactive).
For `Cc1csc2nc(COc3ccc(NC(=O)COc4ccccc4)cc3)cc(=O)n12`, the enhancement was -0.546% (inactive).
In the case of `Cc1ccc(S(=O)(=O)NC(N)=NCCC[C@@H](NC(=O)CNC(=O)c2ccccc2)C(=O)Nc2cc(C(F)(F)F)ccc2Cl)cc1`, the enhancement is reported as 2.23% (inactive).
`COc1ccc(-n2cnnc2SCC(=O)Nc2cccc(S(N)(=O)=O)c2)cc1` was tested, and the enhancement was 17.5% (inactive).
In the case of `Cc1ccccc1N1CCN(S(=O)(=O)c2ccc3ccccc3c2)CC1`, the enhancement is reported as -5.29% (inactive).
For `CCOc1ccc(N(CC)C(=O)c2cc3c(=O)oc4ccccc4c3s2)cc1`, the enhancement was -1.26% (inactive).
With `Cc1ccc(C)c(NC(=O)CCC(=O)NNC(=O)c2cccs2)c1` the enhancement was 30% (active).
In the case of `O=C(CN1CCOCC1)Nc1ccccc1`, the enhancement is reported as 2.28% (inactive).
In the case of `COc1ccc(-c2nc3sc(CCNS(=O)(=O)c4ccc(F)c(C)c4)c(C)n3n2)cc1`, the enhancement is reported as -2.89% (inactive).
For `COc1ccccc1N1CCN(c2ccc(=O)n(CC(=O)NCc3ccc(OC(C)C)cc3)n2)CC1`, the enhancement was 2.06% (inactive).
`O=C(CNC(=O)c1ccc(Cl)c(C(F)(F)F)c1)OC(C(=O)Nc1cc(C(F)(F)F)ccc1Cl)c1ccccc1` (centres undefined) was tested, and the enhancement was -3.64% (inactive).
For `COc1ccc(C(=O)COC(=O)CNC(=O)c2cccs2)cc1Br`, the enhancement was 2.56% (inactive).
With `COc1cccc(CNC(=O)Cn2ncn3c(cc4ccccc43)c2=O)c1` the enhancement was 4.48% (inactive).
With `Cc1cccc(NC(=O)CSc2ncc(-c3ccccc3)[nH]2)c1C` the enhancement was -2.76% (inactive).
With `CCc1ccc(Sc2cc(C(=O)NCCCOC(C)C)c3ccccc3n2)cc1` the enhancement was -9.07% (inactive).
`O=C(CSc1nnc(CNC(=O)c2ccccc2)n1-c1ccc(F)cc1)Nc1ccccc1F` was tested, and the enhancement was 1.22% (inactive).
In the case of `COC(=O)c1cnc(N2CCN(c3ccccc3OC)CC2)c2ccccc12`, the enhancement is reported as -10.4% (inactive).
For `CCN(CC)c1ccc(C2C(C(N)=O)=C(C)Nc3nc(SCc4ccccc4)nn32)cc1` (centres undefined), the enhancement was 3.72% (inactive).
In the case of `CC(=O)c1ccc(N2CCN(C3C(=O)c4ccccc4N3C(C)=O)CC2)cc1` (centres undefined), the enhancement is reported as -5.78% (inactive).
For `Cc1ccc(Cn2c(CCCNC(=O)C3CCCCC3)nc3ccccc32)cc1`, the enhancement was -17% (inactive).
`Cc1cc(NS(=O)(=O)c2ccc(NC(=O)c3ccccc3C)cc2)nc(C)n1` was tested, and the enhancement was 10.7% (inactive).
For `COc1cc2c(cc1OC)C(COc1ccc(F)cc1)N(C(=O)c1ccccc1F)CC2` (centres undefined), the enhancement was -0.875% (inactive).
`COc1cc(NC(=O)c2noc3c2CSc2ccccc2-3)cc(OC)c1OC` was tested, and the enhancement was 4.94% (inactive).
With `Cc1cccc(NC(=O)CN2CCCN(S(=O)(=O)c3ccc(Br)s3)CC2)c1` the enhancement was 9.87% (inactive).
For `Cc1cccc(Cc2c(C)nc3nc(SCc4ccccc4Cl)nn3c2C)c1`, the enhancement was -3.69% (inactive).
In the case of `Cc1nc(NC(=O)CN(C)S(=O)(=O)c2ccc(Cl)cc2)sc1C`, the enhancement is reported as 4.55% (inactive).
In the case of `CCOc1ccc(-c2cc(C)n3nc(C(=O)Nc4ccc(C)c(C)c4)cc3n2)cc1`, the enhancement is reported as 4.67% (inactive).
`COc1ccc(-c2[nH]c3c(c2-c2c(-n4cccc4)n(C)c(=O)n(C)c2=O)c(=O)n(C)c(=O)n3C)cc1` was tested, and the enhancement was 31.9% (active).
Further: 0% is about no effect.
